Screening data as filed in PubChem.
The list is not random: actives were taken first. Their share in the collection is about 19%.
TGFb inhibitor: blocks TGF-b signaling; AID 588855; HepG2 CAGA-GFP TGF-b/SMAD3 reporter, GFP fluorescence, 18 h; TGF-beta stimulated, 500 pg/mL final; Potency, µM (doses to about 46.1 µM), inactives show at the highest dose activity, negative = inhibition, most hits filed as inhibitors; 410,000 tested, 1.2% active; note: potency is the fitted concentration of half-maximal effect; % is set by controls: 0 for no effect and ±100 for the full control effect; nearly all actives have a fitted effect of over 65% in size
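Using HEPG2 CAGA-GFP reporter cells at 1000 cells/well, we pinned test compounds, stimulated with recombinant TGF-beta (500 pg/mL final) and measured total well GFP after 18 h.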
TDP1 cell CPT: DT40-hTDP1 cell growth loss with CPT | chicken DT40 Tdp1-/-;hTDP1 cells + 20 nM CPT, ATP luminescence, 48 h | AID 686979 | Potency, µM (highest dose often 46.2 µM), for inactives: at the highest dose activity change, negative = growth inhibition, most hits filed as inhibitors | 420,000 tested, 12% active; note: potency is the fitted concentration of half-maximal effect; % is set by controls: 0 for no effect and ±100 for the full control effect; nearly all actives have a fitted effect of over 55% in size
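Chicken DT40 Tdp1-/- cells stably complemented with human TDP1 were seeded at 400 cells/well in medium containing 20 nM camptothecin, exposed to pin-transferred compounds, and grown at 37 °C for at least 48 hr. Viability was read as ATP luminescence.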
DT40 TDP1 no CPT: qHTS for Inhibitors of human tyrosyl-DNA phosphodiesterase 1 (TDP1): qHTS in cells in absence of CPT; DT40 Tdp1-/- hTDP1 cells, no CPT, ATP luminescence, 48 h; Potency, µM (doses to about 46.2 µM), inactives show at the top dose activity change, negative = growth inhibition, hits mostly inhibitors; 420,000 tested, 15% active; AID 686978, 2013; note: potency is the fitted concentration of half-maximal effect; % is set by controls: 0 for no effect and ±100 for the full control effect; nearly all actives have a fitted effect of over 55% in size
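Readout: luminescence from CellTiter-Glo after 30 min in the dark at RT. Cells: DT40 Tdp1-/- with stable hTDP1, 400/well. Exposure: compounds alone, ≥48 hr, 37 °C.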
IL1B secr inh: inflammasome signaling inhibition, IL-1 beta readout; AID 743279; THP-1 LPS/ATP IL-1B secretion, AlphaLISA, 16 h; active compounds read low; 360,000 tested, 4.7% active; activity change, % at 57.5 µM; in the data active = activity change below about -50%; inconclusive = mostly about -30% to -49%; note: % is set by controls: 0 for no effect and ±100 for the full control effect
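Secreted IL-1B measured by AlphaLISA bead assay after 16 h compound exposure of THP-1 cells; compounds (final up to 57.5 uM) added 1 h before LPS (250 ng/mL) and ATP (1.25 mM) stimulation; lower signal means less secretion.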
HepG2 viability: counter-screen for TGF-b inhibitors: cytotoxicity in HepG2 cells | 410,000 tested, 0.76% active | AID 588856 | HepG2 CAGA-GFP viability, ATP luminescence, 18 h | Potency, µM (highest dose often 46.1 µM), inactives show at the highest dose activity change, negative = cytotoxicity, hits mostly cytotoxic; note: potency is the fitted concentration of half-maximal effect
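HepG2 CAGA-GFP cells (1000/well, DMEM with 1% FBS) received compound, then TGF-beta at 500 pg/mL final, and were incubated 18 hours at 37 degrees C. Viability was read by CellTiter-Glo luminescence. Media-only wells were set as complete cell-killing and DMSO as no toxicity.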
TDP1 inh: blocks human tyrosyl-DNA phosphodiesterase 1; Q9NUW8; recombinant TDP1, AlphaScreen DNA substrate cleavage; Potency, µM (series often up to 130 µM), without a hit: at the highest dose activity change, negative = inhibition, usual class: inhibitors; 350,000 tested, 0.28% active; AID 485290; note: potency is the fitted concentration of half-maximal effect; % is set by controls: 0 for no effect and ±100 for the full control effect; nearly all actives have a fitted effect of over 40% in size
Target sequence (Q9NUW8 whole entry, looked up): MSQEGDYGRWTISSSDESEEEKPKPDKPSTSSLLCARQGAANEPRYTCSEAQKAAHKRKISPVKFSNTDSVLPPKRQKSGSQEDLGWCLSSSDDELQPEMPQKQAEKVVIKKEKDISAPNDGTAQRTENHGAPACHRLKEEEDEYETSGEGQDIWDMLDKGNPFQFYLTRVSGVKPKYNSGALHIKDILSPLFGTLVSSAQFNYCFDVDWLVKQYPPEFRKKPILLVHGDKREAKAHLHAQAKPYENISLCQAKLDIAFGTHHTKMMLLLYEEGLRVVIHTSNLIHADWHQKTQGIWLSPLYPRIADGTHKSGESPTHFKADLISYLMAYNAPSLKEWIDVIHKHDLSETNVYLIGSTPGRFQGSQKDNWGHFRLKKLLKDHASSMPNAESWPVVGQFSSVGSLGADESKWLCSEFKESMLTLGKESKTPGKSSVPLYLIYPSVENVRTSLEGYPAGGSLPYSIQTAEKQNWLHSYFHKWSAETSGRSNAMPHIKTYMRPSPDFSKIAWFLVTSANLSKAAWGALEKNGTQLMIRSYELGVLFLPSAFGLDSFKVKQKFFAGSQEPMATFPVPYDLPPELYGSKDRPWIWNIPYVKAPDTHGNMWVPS
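Signal: AlphaScreen proximity between streptavidin donor and anti-FITC acceptor beads on intact substrate. Reaction: Tdp1 1 nM, substrate 15 nM final, 5 min RT after 15 min compound preincubation.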
The depositor's hits bear a star; i = inactive; ? = inconclusive; . = no result given; [ ] = dose if it differs, or a comment. Unless noted, calls come from the whole dose curve; as a rule, active = well fitted curve in the direction sought with a large enough effect; inconclusive = small, poorly fitted or top-dose-only effect, or another doubt; inactive = no such curve, though single readings can be large; an effect the other way counts as inactive or inconclusive.

SMILES | TGFb inhibitor | TDP1 cell CPT | DT40 TDP1 no CPT | IL1B secr inh | HepG2 viability | TDP1 inh
COc1ccc(O)c(CN2CCC3(CCC(CNC(=O)c4ccccc4)O3)CC2)c1 (centres undefined) | . | 3% | ? | . | . | .
COc1cnc(-c2ccccn2)nc1N(C)c1ccccc1 | ? | 0.52µM* | 0.41µM* | 114 | -136% | .
Cc1ccc(S(=O)(=O)CCC(=O)N2CCN(c3ccc([N+](=O)[O-])cc3)CC2)cc1 | -7% | 18µM* | 10µM* | -13 | -8% | 5%
C=CC[C@@H](CC(=O)N(CCO)Cc1ccccc1)C(=O)N[C@H](COC(=O)[C@@H](CC=C)Cc1ccc(F)cc1)c1ccccc1 | ? | 15µM* | 13µM* | ? | -26% | 1%
O=C(NCCc1nc2ccccc2n1CCOc1ccc2ccccc2c1)C1CCCCC1 | ? | ? | ? | . | -12% | 0%
CC(=O)C[C@@H](O)CC(=O)[C@@H]1OC(=O)[C@@H](C)CCCCc2ccccc21 | 7% | 2% | 10% | 0 | -3% | -6%
CC(=O)C1=C(C)OC(N)=C(C#N)C1c1cc([N+](=O)[O-])ccc1Cl (centres undefined) | ? | 4.1µM* | 3.7µM* | -62* | 6.3µM* | 5%
CSc1ccc(CN(C)C(=O)COc2ccc(C(=O)c3ccccc3)cc2)cc1 | ? | ? | 15µM* | 23 | -5% | .
CCN(CC)S(=O)(=O)c1ccc(N2CCCCC2)c(C(=O)Nc2ccccc2N2CCOCC2)c1 | 0% | 10µM* | 9.2µM* | -19 | -3% | 4%
COc1ccc(-c2noc(CNC(=O)c3ccccc3Br)n2)cc1 | 2% | -16% | -21% | . | -4% | 6%
COc1ccc(S(=O)(=O)N(CC(=O)N2CCN(c3ccccc3)CC2)c2ccccc2)cc1 | 1% | -29% | ? | -13 | 6% | -1%
CN1/C(=C\C(=O)COC(=O)CNC(=O)c2ccc3ccccc3c2)C(C)(C)c2ccccc21 | 1% | 18µM* | 10µM* | 68 | 1% | 3%
OC(C#Cc1ccccn1)c1cccs1 (centres undefined) | 16µM* | 18µM* | 16µM* | -95* | 10µM* | -2%
COc1ccc(C)cc1NC(=O)C1CCCN(c2ncnc3onc(C)c23)C1 (centres undefined) | ? | ? | 16µM* | . | -6% | 8%
Cc1cc(C)cc(OCC(O)CN2CCN(C(=O)c3ccco3)CC2)c1 (centres undefined) | 0% | -22% | 2% | -16 | 2% | .
Cc1ccc(-n2nnnc2C2CCN(S(=O)(=O)c3ccc(OC(F)(F)F)cc3)CC2)cc1 | 6% | -4% | -13% | . | 2% | 2%
COc1ccc(N2CCN(CCCNC(=O)c3ccc4nc(Cc5ccccc5)oc4c3)CC2)cc1 | -16% | 6.5µM* | 6.5µM* | . | -60% | 10%
C#CCSc1nc2sc3c(c2c(=O)n1-c1cccc(OC)c1)CCN(C(C)=O)C3 | 0% | ? | ? | . | -17% | 4%
CCSc1nnc(-c2sc3nnc(-c4ccccc4)c(-c4ccccc4)c3c2N)o1 | 50% | 13µM* | 23µM* | ? | 5% | -6%
CCN1CCN(C(=O)c2ccc(Sc3ccccc3Cl)c([N+](=O)[O-])c2)CC1 | -17% | ? | ? | -11 | -13% | 5%
COc1ccc(Cl)cc1NC(=O)c1c(NCc2sccc2C)sc2c1CCCC2 | ? | ? | 21µM* | . | -1% | 7%
O=C1CCN(Cc2cccc(C(F)(F)F)c2)CCN1Cc1ccccn1 | . | 4%[9.04 µM] | -8% | . | . | .
Cc1ccc(N(C(=O)C(F)(F)F)C(C(=O)NC2CCCCC2)c2cccs2)cc1 (centres undefined) | 18% | ? | ? | 12 | -5% | 4%
CC1=C(/C=C/C(C)=C/C=C/C(C)=C/C=C/C=C(C)/C=C/C=C(C)/C=C/C2=C(C)C[C@@H](O)CC2(C)C)C(C)(C)C[C@H](O)C1 | . | 15µM* | 15µM* | . | . | .
Cc1cccc(-c2nn3c(=O)cc(CN4CCN(C(=O)c5ccccc5Br)CC4)nc3s2)c1 | ? | -14% | -16% | . | -7% | 8%
SMILES | TGFb inhibitor | TDP1 cell CPT | DT40 TDP1 no CPT | IL1B secr inh | HepG2 viability | TDP1 inh
COc1ccc(-c2nc3c(=O)n(C)c(=O)nc-3n(C)n2)cc1 | 0.35µM* | 0.089µM* | 0.45µM* | . | 0.56µM* | 4%
Cc1[nH]c2ccccc2c1/C=C/c1c(C)[nH]c2ccccc12 | 6.3µM* | 11µM* | 10µM* | . | -48% | .
CCc1sc(C(=O)NCCc2ccc(S(N)(=O)=O)cc2)cc1Br | -2% | ? | 16µM* | ? | -7% | 2%
COc1ccc(Cl)cc1NC(=O)c1noc(C)c1[N+](=O)[O-] | 17% | 2.9µM* | 2.3µM* | 5 | 0% | 3%
COc1ccc(OCCSc2nnc3sc4ccccc4n23)cc1 | 1% | ? | ? | -79* | -18% | 6%
CCC(C)NC(=O)/C(=C/c1ccco1)c1ccccc1 (centres undefined) | 4% | ? | ? | 14 | 9% | -4%
COc1cc(OC)cc(OC2(C)CCN(Cc3ccc(OC(C)C)cc3)C2)c1 (centres undefined) | 14% | 26µM* | 23µM* | 13 | -19% | .
CCOC(=O)c1sc2ncn(CC(=O)Nc3ccc(OC)c(Cl)c3)c(=O)c2c1C | 1% | 13% | -9% | . | -55% | 0%
Cc1nc2ccc(NC(=O)Nc3ccnc4cccnc34)cc2o1 | . | ? | 21µM* | . | . | 14%[56.1 µM]
COc1ccc(Cn2cc(CN3CCc4onc(-c5ccc(Br)cc5)c4C3=O)nn2)cc1 | . | 16µM* | 21µM* | 0 | . | .
COc1ccc(OCCC(=O)Nc2ccccc2)cc1 | 20% | 2% | -3% | 10 | -19% | .
Cc1onc(-c2c(F)cccc2Cl)c1C(=O)Oc1ccccc1 | ? | ? | 13µM* | 13 | -28% | .
O=C(c1ccc([N+](=O)[O-])o1)N1CCN(c2nc3c(Cl)cccc3s2)CC1 | ? | 21µM* | 13µM* | -79* | -56% | 0%
